Rows were chosen to be rich in hits. Some 21% of all compounds tested hit in one or more screens of this group.
Pf growth 48h: inhibits P. falciparum growth in the first generation, 48 h; Potency, µM (highest dose often 28.7 µM), without a hit: at the top dose activity change, negative = inhibition, actives largely listed as inhibitors; actives 5.9% (n = 310,000); AID 504832; P. falciparum luciferase growth in erythrocytes, 48 h; also: potency is read from the fitted curve at half-maximal effect; % is scaled to controls: 0 for no effect and ±100 for the full control effect
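Luciferase-expressing parasites in RBCs, 2% Hct / 0.1% parasitemia final; RPMI 1640 + 0.5% Albumax; 37 C, 5% CO2, one generation; luminescence read-out, lower signal = inhibition.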
Cycloheximide cs: counter-screen hit for Shiga toxin inhibitors, cycloheximide. actives 12% (n = 300,000). AID 2314. cell reporter, cycloheximide protein synthesis inhibition counterscreen. max response, %; in the data active = max response mostly above about 13%, no sharp cut-off; inactive = mostly below about 14%; also: read at 38.3 µM for the half of the compounds with a filed dose; 0% is about no effect
Shiga inhibitor: inhibitors of Shiga toxin in Vero cells; Vero cells, Shiga toxin protein synthesis inhibition reporter; inhibition, % at 38.7 µM; actives 9.2% (n = 290,000); in the data active = inhibition mostly above about 28%, no sharp cut-off; inactive = mostly below about 43%; also: 0% is about no effect
Pf growth 96h: P. falciparum growth inhibition at 96 hour, primary screen for plastid delayed-death inhibitors | Potency, µM (top dose mostly 28.7 µM), for the others: top-dose activity change, negative = inhibition, actives largely listed as inhibitors | P. falciparum luciferase reporter growth, 96 h | actives 6.9% (n = 320,000); also: potency is read from the fitted curve at half-maximal effect; % is scaled to controls: 0 for no effect and ±100 for the full control effect
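Readout is luminescence from an integrated firefly luciferase in P. falciparum. Red cells, 2% hematocrit and 0.05% parasitemia final, were cultured with compound through two parasite generations (96 hours) at 37 C, 5% CO2.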
NS1 function inh: inhibitors of influenza NS1 protein function. Potency, µM (highest dose often 46.1 µM), inactives show at the top dose activity, positive = more growth. actives 0.4% (n = 270,000). AID 2326; calls by dose curve; also: potency is read from the fitted curve at half-maximal effect; actives are rising curves; nearly all actives have a fitted effect of over 50% in size
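In this qHTS, NS1 from influenza A is expressed in budding yeast, where it slows growth. Cells are switched from glucose to 2% galactose medium (pH 6.0, -URA), treated with compound, and growth recovery is read at OD600.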
The depositor's hits bear a star; [ ] = another dose, or the depositor's remark. Unless noted, calls follow the shape of the dose curve; as a rule, active = well fitted inhibition curve with a large enough effect; inconclusive = small, poorly fitted or top-dose-only effect, or another doubt; inactive = no such curve, though single readings can be large or run the other way.

What do the screens show for `O=C(CN1CCCCC1)Nc1ccc(NC(=O)c2ccccc2Cl)cc1Cl`?
Pf growth 48h: -9%; Cycloheximide cs: -1; Shiga inhibitor: 7; Pf growth 96h: 15µM*; NS1 function inh: -12%

How did COc1ccc(/C=N/Nc2ccc([N+](=O)[O-])cc2)cc1O do in these assays?
Pf growth 48h: 0%[0.00184 µM]; Cycloheximide cs: 26*; Shiga inhibitor: 80*; Pf growth 96h: 17%; NS1 function inh: -64%

How did COC(=O)CN1C(CN2CCOCC2)=Nc2ccc(Br)cc2C1c1ccccc1 (centres undefined) do in these assays?
Pf growth 48h: inconclusive; Cycloheximide cs: -2; Shiga inhibitor: -13; Pf growth 96h: inconclusive; NS1 function inh: -2%

How did O=C1N(Cc2cccc(Cl)c2)C[C@@H]2C[C@@H](c3ccccn3)N3CCC[C@@]123 do in these assays?
Pf growth 48h: inconclusive; Cycloheximide cs: -1; Shiga inhibitor: -13; Pf growth 96h: inconclusive; NS1 function inh: 2%

What do the screens show for `c1ccc(NN(Cc2cnccn2)c2ccccc2)cc1`?
NS1 function inh: -3%

Results for COc1cc(-c2noc(CCCC(=O)NCc3ccccc3)n2)cc(OC)c1OC ?
Pf growth 48h: -28%; Cycloheximide cs: 1; Shiga inhibitor: -22; NS1 function inh: -15%

Results for CSc1ccc(/C=N/S(=O)(=O)c2ccccc2)cc1 ?
Pf growth 48h: 32%; Cycloheximide cs: -1; Shiga inhibitor: -17; Pf growth 96h: 24%; NS1 function inh: 3%

Results for COc1ccccc1-c1sc2ccccc2c1-c1ccccc1OC ?
Pf growth 48h: 13µM*; Pf growth 96h: 2.6µM*

What do the screens show for `O=C(OCn1nnc2ccccc2c1=O)c1cc2ccccc2o1`?
Pf growth 48h: 4%; Cycloheximide cs: -7; Shiga inhibitor: 4; Pf growth 96h: -1%; NS1 function inh: 9%

How did N#Cc1ccc(COc2cccc3cccnc23)cc1 do in these assays?
Pf growth 48h: 52%; Cycloheximide cs: 25*; Shiga inhibitor: 36*; Pf growth 96h: 34%; NS1 function inh: 1%

Results for COC(=O)C1C(c2ccccc2)C(C(=O)OCc2ccco2)C1c1ccccc1 (centres undefined) ?
Pf growth 48h: 10µM*; Cycloheximide cs: 72*; Shiga inhibitor: 125*; Pf growth 96h: -4%; NS1 function inh: -36%

How did O=C(CSc1ccccc1F)NNC(=O)c1ccncc1 do in these assays?
Pf growth 48h: -17%; Pf growth 96h: 2%

How did Cc1ccc(Oc2ccc(/C=N/O)cn2)cc1 do in these assays?
Pf growth 48h: 173%; Cycloheximide cs: 41*; Shiga inhibitor: 91*; Pf growth 96h: 223%; NS1 function inh: 5%

What do the screens show for `O=C(CSc1nncs1)Nc1cccc2ccccc12`?
Pf growth 48h: 18%; Pf growth 96h: 31%

What do the screens show for `CCOC(=O)C1CCN(Cc2cc(Cl)c3ccccc3c2O)CC1`?
Pf growth 48h: 1.2µM*; Cycloheximide cs: 12*; Shiga inhibitor: 47; Pf growth 96h: 1.2µM*; NS1 function inh: -41%

Results for COCC(=O)Nc1cccc(Br)c1 ?
Pf growth 48h: 6%; Cycloheximide cs: 1; Shiga inhibitor: 43; Pf growth 96h: inconclusive; NS1 function inh: -1%

How did CCOc1cc(C(=O)NC(=S)Nn2cnnc2)cc(OCC)c1OCC do in these assays?
Pf growth 48h: 5%; Cycloheximide cs: 1; Shiga inhibitor: 26; Pf growth 96h: 34%

How did COc1ccc(CNC(=O)Cn2ncn3cccc3c2=O)cc1 do in these assays?
Pf growth 48h: 252%; Cycloheximide cs: 26*; Shiga inhibitor: 30; Pf growth 96h: 335%

Results for NC(N)=NC1=NC(=O)/C(=C/c2ccccc2-n2cccn2)S1 ?
Pf growth 48h: 12%; Cycloheximide cs: 6; Shiga inhibitor: 11; Pf growth 96h: -10%

Results for CCCc1cc(COC)c(C#N)c(=O)[nH]1 ?
NS1 function inh: 0%

How did CCC(C)[C@H](NC(=O)[C@@H]1Cc2c([nH]c3ccccc23)C2c3ccccc3C(=O)N21)C(=O)N1CCC[C@@H]1C(=O)O (some centres undefined) do in these assays?
Pf growth 48h: inconclusive; Cycloheximide cs: 0; Shiga inhibitor: 11; Pf growth 96h: 10µM*; NS1 function inh: inconclusive

What do the screens show for `COc1ccc(C(=O)c2ccc(CC(=O)O)s2)cc1`?
Pf growth 48h: 6.6µM*; Cycloheximide cs: 6; Shiga inhibitor: 9; Pf growth 96h: inconclusive

What do the screens show for `CCN1C(=O)[C@H]2[C@@H](c3ccc(OC)cc3)N3C(=O)CN(CCOC)C(=O)[C@@]3(C)[C@H]2C1=O`?
Pf growth 48h: 14%; Cycloheximide cs: -1; Shiga inhibitor: -7; Pf growth 96h: -4%; NS1 function inh: -6%

How did CCNC(=S)NS(=O)(=O)c1ccc(F)cc1 do in these assays?
Pf growth 48h: 11%; Cycloheximide cs: -3; Shiga inhibitor: -13; Pf growth 96h: 25%; NS1 function inh: -10%

How did O=C(Nc1ccc(C(F)(F)F)cc1)c1cnc(N2CCN(c3ccccn3)CC2)c2ccccc12 do in these assays?
Pf growth 48h: inconclusive; Cycloheximide cs: 9; Shiga inhibitor: -2; Pf growth 96h: 22%

Results for Cc1ccc(NC(=O)COC(=O)Cc2cccs2)cc1S(=O)(=O)N1CCOCC1 ?
Pf growth 48h: -16%; Cycloheximide cs: 2; Shiga inhibitor: -9; Pf growth 96h: -16%; NS1 function inh: 0%

What do the screens show for `O=C(c1cc2cc(Br)ccc2o1)N1CCN(c2ccccc2)CC1`?
Pf growth 48h: 67%; Cycloheximide cs: 51*; Shiga inhibitor: 78*; Pf growth 96h: 6%; NS1 function inh: 2%

How did O=C1N(Cc2cccnc2)C[C@@H]2C[C@@H](c3ccc(-c4ccccc4)cc3)N3CCC[C@@]123 do in these assays?
Pf growth 48h: 12µM*; Cycloheximide cs: -1; Shiga inhibitor: 5; Pf growth 96h: inconclusive; NS1 function inh: -4%

Results for COc1cccc2sc(N(CCCN(C)C)C(=O)c3ccc(S(=O)(=O)N4CCCc5ccccc54)cc3)nc12 ?
Pf growth 48h: 10µM*; Cycloheximide cs: -2; Shiga inhibitor: -12; Pf growth 96h: inconclusive; NS1 function inh: 18%

How did O=C(NCc1ccccn1)C1(C(F)(F)F)C/C(=C\Cc2ccccc2)CCCO1 (centres undefined) do in these assays?
Cycloheximide cs: 17; Shiga inhibitor: 2

How did O=[N+]([O-])c1ccc2nc(-c3ccccc3)oc2c1 do in these assays?
Pf growth 48h: 350%; Cycloheximide cs: 26*; Shiga inhibitor: 71*; Pf growth 96h: 9%

High-throughput results: PubChem BioAssay, National Center for Advancing Translational Sciences (NCATS)
